The list is not random: actives were taken first. Their share in the collection is about 3.4%.
esBAF inh: SWI/SNF esBAF complex inhibition. mouse ES cells, Bmi1-luciferase knock-in reporter, 24 h; 100% = twice the neutral-well signal. reporter increase, % at 12.5 µM. hit rate 2% among 350,000; in the data active = activation above about 40%; inconclusive = no clear call, values can overlap the other calls;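 also: a rise in the Bmi1 reporter signal indicates esBAF inhibition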
miR122 inh: blocks miR-122 activity in Huh7 sensor cells; Huh7 miR-122 Renilla luciferase sensor, 48 h; neutral wells = 0, positive control = 100; activation (reporter increase), % at 12.5 µM; hit rate 0.3% among 340,000;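 active = mean replicate activation score at least 90 and every replicate individually at or above 90; inconclusive = only one of the two criteria met; inactive = neither criterion met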;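 also: higher luciferase means less miR-122 activity so hits act as miR-122 inhibitors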
Wnt act: activates Wnt/beta-catenin signaling in a reporter cell assay. activator, plate reader. activation, % at 9.35 µM. hit rate 1.2% among 300,000. AID 743398; in the data active = activation above about 30%, passing the limit was not always enough; inconclusive = no clear call, values can overlap the other calls
MITF act: increases MITF-driven TRPM1 promoter luciferase signal | SK-MEL-5 TRPM1-promoter luciferase, 24 h; % of positive control, neutral wells = 0 | activation, % at 12.5 µM | hit rate 0.75% among 300,000;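 active = mean activation of at least 80% with every replicate also reaching 80%; inconclusive = mean reaches 80% but some replicate falls short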
HIV Env fusion: blocks HIV Env-driven cell-cell fusion. HeLa-JRFL Env/CEM21 cell fusion, luciferase. inhibition, % at 12.3 µM. hit rate 1.1% among 360,000. AID 651610;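 active = mean replicate inhibition score of at least 50 and every replicate individually at or above 50; inconclusive = only one of the two criteria met; inactive = mean below 50 and not all replicates reaching 50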
Of the large screens only hits and unclear results are named; the others gave an inactive call; [ ] = another dose, or the depositor's remark.

CO[C@@H](CN(C)C(=O)c1ccccc1F)[C@@H](C)CN([C@@H](C)CO)S(=O)(=O)c1ccccc1	none (no result: miR122 inh, Wnt act, MITF act, HIV Env fusion)
Cc1ccc(C2=NN(C(=S)Nc3ccccc3)C(c3ccco3)C2)cc1 (centres undefined)	esBAF inh 80 (no result: miR122 inh, Wnt act, HIV Env fusion)
O=C(C[C@H]1CC[C@@H]2[C@H](COC[C@@H](O)CN2S(=O)(=O)c2ccccc2)O1)N1CCOCC1	none (no result: Wnt act, MITF act)
Cn1ccs/c1=N\C(=O)Nc1ccccc1	esBAF inh 55.8, MITF act 90.6
CC/C(=C/c1ccccc1)c1cccc2[nH]c3c(OC)cccc3c12	HIV Env fusion 58.1 (no result: miR122 inh)
O=C(c1ccco1)N1CCCC(Nc2ccc3c(c2)OCCO3)C1 (centres undefined)	esBAF inh 43.0
Cc1noc(C)c1NC(=O)N[C@@H]1CC[C@@H](CC(=O)NCc2ccc(Cl)c(Cl)c2)O[C@@H]1CO	none (no result: Wnt act, MITF act)
O=C(C[C@H]1C[C@@H]2c3cc(NC(=O)NC4CCCC4)ccc3O[C@@H]2[C@H](CO)O1)NCc1ccncc1	none (no result: Wnt act, MITF act)
Cc1cc2ncc(-c3ccc(Cl)cc3)cn2n1	esBAF inh inconclusive, MITF act 91
COc1ccc(CCNC(=O)C2CCN(S(=O)(=O)c3ccc(C)cc3)CC2)cc1OC	Wnt act 62
O=C(Nc1nnc(SCc2ccccc2F)s1)C1=COCCO1	none (no result: miR122 inh)
CCOc1ccc2nc(N3C(=O)CNC3=S)sc2c1	Wnt act 51 (no result: miR122 inh, MITF act)
Cc1ccccc1-c1nc(S(=O)(=O)c2ccccc2)c(NCCN2CCOCC2)o1	HIV Env fusion 59 (no result: MITF act)
COc1ccc(NC(=O)C2CCN(c3cc(-c4ccccc4)nc4ncnn34)CC2)cc1OC	HIV Env fusion 60.1 (no result: esBAF inh, miR122 inh, Wnt act)
O=C(N[C@H]1CC[C@H](CC(=O)N2CCCCC2)O[C@H]1CO)c1cccc(F)c1	none (no result: miR122 inh, Wnt act, MITF act)
CC1(C(=O)NS(=O)(=O)c2ccc(C#N)cc2)CCN1C(=O)c1cccc(F)c1 (centres undefined)	Wnt act 49 (no result: MITF act)
COc1cc(C2C(C#N)=C(N)Oc3c2ccc2ccccc32)ccc1OCC(=O)Nc1ccccc1C (centres undefined)	none
COc1cc(C)c(S(=O)(=O)Nc2ccccc2F)cc1C	miR122 inh 123 (no result: Wnt act, HIV Env fusion)
C[C@@H]1CN([C@H](C)CO)C(=O)Cc2cc(NC(=O)c3ccncc3)ccc2O[C@H]1CN(C)C	none (no result: Wnt act, MITF act, HIV Env fusion)
Cc1cc(C)nc(N/N=C/c2sccc2C)n1	none (no result: esBAF inh, miR122 inh)
Nc1ccccc1-c1nc2ccccc2s1	esBAF inh inconclusive, Wnt act 46
O=C(Nc1nccs1)[C@@H]1[C@@H](CO)[C@@H]2Cn3c(cccc3=O)[C@@H]2N1C(=O)C1CCCCC1	none (no result: Wnt act, MITF act, HIV Env fusion)
CC(C)(C)c1cc(C(=O)NNC(=O)Nc2ccccc2)n(Cc2ccccc2)n1	none (no result: miR122 inh)
CCOC(=O)c1ccc(-c2ccc(CO)o2)cc1	Wnt act 45.1 (no result: MITF act)
CN(C)CCCNC(=O)C[C@H]1C=C[C@@H](NS(=O)(=O)c2ccccc2)[C@H](CO)O1	none (no result: Wnt act, MITF act)
CCCCCCCCCCn1c2c(c(=N)c3c1CCC3)CCC2	HIV Env fusion 69 (no result: MITF act)
CC(C)(C)CC(C)(C)NC(=S)Nc1ccc2nc(-c3ccccn3)c(-c3ccccn3)nc2c1	HIV Env fusion 58 (no result: MITF act)
CC(C)(C)c1csc(NC(=O)C2=COCCO2)n1	Wnt act 52.8 (no result: esBAF inh)
CC(C)c1cn(CC[C@@H]2CC[C@H](NC(=O)C3CCC3)[C@H](CO)O2)nn1	none (no result: miR122 inh, Wnt act, MITF act)
O=C(Nc1ccc2c(c1)[C@H]1C[C@H](CC(=O)N3CCCCC3)O[C@@H](CO)[C@H]1O2)C1CCC1	none (no result: Wnt act, MITF act)
O=C(Nc1ccc(F)cc1F)c1cc2ccccc2oc1=O	Wnt act 49.9 (no result: MITF act)
Cc1ccccc1Nc1nc(N)nc(COC(=O)c2cccn2C)n1	esBAF inh 48, Wnt act 66 (no result: MITF act)
CC(=O)Nc1cccc(-c2csc(Nc3ncccn3)n2)c1	Wnt act 44 (no result: esBAF inh, miR122 inh, MITF act)
Cc1cc(NC(=O)CS(=O)(=O)c2cn(Cc3ccc(F)cc3)c3ccccc23)no1	HIV Env fusion 79
O=C(c1cc2ccccc2oc1=O)N1CCN(c2ncccn2)CC1	esBAF inh 70.4 (no result: Wnt act, MITF act, HIV Env fusion)
CCCNC(=O)N1C[C@H](C)[C@@H](OC)CN(C)C(=O)c2cc(NC(=O)C3CCC3)ccc2OC[C@H]1C	none (no result: Wnt act, MITF act, HIV Env fusion)
CCOC(=O)c1c(C)n(-c2ccc(C)cc2)c2c(C(C(C)=O)C(=O)O)c(Br)c(O)c(O)c12 (centres undefined)	none (no result: Wnt act, MITF act, HIV Env fusion)
NS(=O)(=O)c1ccc(CCNC(=O)CSc2nc3ccsc3c(=O)n2Cc2ccccn2)cc1	Wnt act 36 (no result: MITF act)
COc1cccc(Nc2nc(C(N)CCc3ccccc3)cs2)n1 (centres undefined)	HIV Env fusion 70 (no result: MITF act)
COC(=O)c1ccc(CC2(C)C(=O)Nc3ccc(-c4cccc(C(F)(F)F)c4)cc32)o1 (centres undefined)	HIV Env fusion 65 (no result: MITF act)
COC(=O)c1ccc(N/N=C/c2cc([N+](=O)[O-])cc(OC)c2O)cc1	none
O=C(/C=C/c1ccccc1)c1ccc2ccccc2c1	esBAF inh 68.2
C[C@H]1CCCCO[C@H](CN(C)C(=O)CCCN(C)C)[C@@H](C)CN([C@@H](C)CO)C(=O)c2cc(NC(=O)CCC(F)(F)F)ccc2O1	none (no result: Wnt act, MITF act)
CN1C(=O)c2cc(NC(=O)Cc3ccccc3)ccc2OC[C@H]2O[C@@H](CC(=O)NCC3CC3)CC[C@@H]21	none (no result: Wnt act, MITF act)
CCOC(=O)c1c(CSc2ccccc2)n(C)c2ccc(O)c(CN3CCN(C)CC3)c12	none
COc1cccc(-c2nc3ccc(C(=O)NC(C)Cc4cccnc4)cc3o2)c1 (centres undefined)	esBAF inh 54
C[C@@H]1CN([C@H](C)CO)C(=O)c2cc(Br)cnc2O[C@H]1CN(C)S(=O)(=O)c1ccc(F)cc1	none (no result: Wnt act, MITF act)
CCCNC(=O)C[C@@H]1C[C@H]2c3cc(NC(=O)Cc4ccncc4)ccc3O[C@H]2[C@H](CO)O1	HIV Env fusion 98[16.7 µM] (no result: Wnt act, MITF act)
Fc1ccc(-c2ccc3c(n2)CCCN3Cc2ccccn2)cc1	Wnt act inconclusive (no result: esBAF inh, miR122 inh, MITF act)
O=C(O)CCSc1ncnc2sc(-c3ccccc3)cc12	HIV Env fusion 68.4
CCCOC(=O)c1ccc(NC(=O)C(CC)CC)cc1	esBAF inh 50.9 (no result: Wnt act)
CCn1c(C)nc2cc(C(=O)N/N=C/c3ccccc3)ccc21	esBAF inh 43
O=C(CN1CCOCC1)NCC[C@@H]1CC[C@H](NC(=O)Nc2ccc(C(F)(F)F)cc2)[C@H](CO)O1	none (no result: Wnt act, MITF act)
O=C(Nc1nc2cc3c(cc2s1)OCCO3)c1cccs1	Wnt act 32
Cc1cc(NC(=O)Nc2ccc(F)cc2)no1	none (no result: Wnt act, HIV Env fusion)
COc1ccc(Cn2c(=O)[nH]c3cc(C(=O)N4CCN(Cc5ccccc5)CC4)ccc3c2=O)cc1	HIV Env fusion 24
Cc1noc(C)c1NC(=O)Nc1ccc2c(c1)C(=O)N([C@@H](C)CO)C[C@H](C)[C@H](CN(C)C(=O)Nc1ccc3c(c1)OCO3)O2	none (no result: Wnt act, MITF act)
CCOC(=O)C(NC(=O)c1ccc(F)cc1)(Nc1sc2c(c1C(N)=O)CCC2)C(F)(F)F (centres undefined)	Wnt act 108 (no result: esBAF inh, miR122 inh)
Cc1cc(/C=C(\C#N)c2nc3ccccc3[nH]2)c(C)n1C	Wnt act 83.8 (no result: esBAF inh)
Cc1nn(Cc2c(F)c(F)c(F)c(F)c2F)c(C)c1NC(=O)c1c(-c2ccccc2)nn(-c2ccccc2)c1C	HIV Env fusion 95 (no result: Wnt act)
COc1ccc(-c2c[n+]3c(n2-c2ccccc2)SCC3)cc1	none (no result: esBAF inh, MITF act)
